Active and inactive are the calls of the source. How the source made its calls: active means hit-call score of the fitted dose curve at least 0.9, where 1 is the maximum; inactive means score below 0.9.
Read-out: solute carrier (SLCO1B1), SLCO1B1 (gene 10599)
Experiment: LTEA_HepaRG_SLCO1B1: Life Technologies and Expression Analysis (LTEA) Assay for solute carrier (SLCO1B1) using HepaRG (AID 2283530)
Settings: mRNA level, 48 h; actives raise or lower the signal
Summary of the method: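 SLCO1B1 transcript levels were quantified by TaqMan qRT-PCR using three housekeeping genes for normalization. This followed 48 h chemical exposure (100 uM top, half-log, 8 points, 0.5% DMSO) of HepaRG liver cells, with gain or loss fitted relative to DMSO.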

Row | SMILES | outcome | AC50
1 | c1cc2ccc3cccc4ccc(c1)c2c34 | inactive | –
2 | CCSC(=O)N(CC)C1CCCCC1 | inactive | –
3 | CC(C)(c1ccccc1)c1ccc(O)cc1 | inactive | –
4 | CCOP(=S)(OCC)SCSC(C)(C)C | inactive | –
5 | CCOC(=O)C(O)(c1ccc(Cl)cc1)c1ccc(Cl)cc1 | inactive | –
6 | Nc1ccc(-c2ccc(N)cc2)cc1 | inactive | –
7 | CCCCCCCCCC[N+](C)(C)CCCCCCCCCC | inactive | –
8 | O=C(O)C(F)(F)C(F)(F)C(F)(F)C(F)(F)C(F)(F)C(F)(F)C(F)(F)C(F)(F)C(F)(F)F | – | 61.8 µM (active)
9 | Cc1cccc(C)c1N | inactive | –
10 | CCCCCCCCCc1ccc(O)cc1 | inactive | –
11 | O=NN(c1ccccc1)c1ccccc1 | inactive | –
12 | CCCCCCCCOC(=O)c1ccccc1C(=O)OCCCCCCCC | inactive | –
13 | Oc1ccc(C(c2ccc(O)cc2)(C(F)(F)F)C(F)(F)F)cc1 | inactive | –
14 | O=C(O)C(F)(F)C(F)(F)C(F)(F)C(F)(F)C(F)(F)F | – | 9.92 µM (active)
15 | NS(=O)(=O)C(F)(F)C(F)(F)C(F)(F)C(F)(F)C(F)(F)C(F)(F)C(F)(F)C(F)(F)F | – | 9.33 µM (active)
16 | O=S(=O)(O)C(F)(F)C(F)(F)C(F)(F)C(F)(F)F | inactive | –

Row | SMILES | outcome | AC50
17 | CC1=C2C[C@H]3[C@@H](CC=C4C[C@@H](O)CC[C@@]43C)[C@@H]2CC[C@]12O[C@@H]1C[C@H](C)CN[C@H]1[C@H]2C | inactive | –
18 | CCC(C)(c1ccc(O)cc1)c1ccc(O)cc1 | inactive | –
19 | CN(C)c1nc(=O)n(C2CCCCC2)c(=O)n1C | inactive | –
20 | Cc1ccccc1O | inactive | –
21 | C=CC(N)=O | inactive | –
22 | Cc1cccc([N+](=O)[O-])c1 | inactive | –
23 | Cc1ccc(O)c(C)c1 | inactive | –
24 | CN(C)CCO | inactive | –
25 | O=C(N[C@H]1CN2CCC1CC2)c1cc2ccoc2cn1 | inactive | –
26 | O=S(=O)(O)C(F)(F)C(F)(F)C(F)(F)C(F)(F)C(F)(F)C(F)(F)F | inactive | –
27 | Cc1cc(-c2ccc(N)c(C)c2)ccc1N | inactive | –
28 | c1ccc(-c2ccccc2)cc1 | inactive | –
29 | C1CC2OC2CC1C1CO1 (stereo unspecified) | inactive | –
30 | Cc1ccccc1CO[C@@H]1C[C@@]2(C(C)C)CC[C@]1(C)O2 | inactive | –
31 | CCC(C)c1cc([N+](=O)[O-])cc([N+](=O)[O-])c1O (stereo unspecified) | – | 2.32 µM (active)

Source: PubChem BioAssay (EPA / NIEHS)
